From the supplement of paper PMC5499739
Whole data set: some 16,000 sequences, median “Z-score” near -0.37, cut for the highest 2% near 3.1. For the sample, the highest values were picked, then their nearest neighbours and some sequences at random.

These sequences were tested on RBM10 RRM1-ZnF-RRM2 (GST-tagged construct) (assay: RNAcompete 7-mer binding Z-score; higher = stronger binding preference).
Method in brief: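 GST-tagged RBM10 constructs (20 pmol) were mixed with a designed pool of 241 399 RNAs up to 41 nt (1.5 nmol), transcribed from microarray-derived DNA templates. Mixing was in 1 ml Hepes pH 7.8 buffer with KCl, NaCl, glycerol, DTT, BSA and glutathione Sepharose beads. Binding ran 30 min at 4°C, followed by four 2-min washes at 4°C, and bound RNA was identified by microarray hybridisation. Each heptamer motif received a one-sided Z-score for enrichment across probes containing it.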

| Sequence | RNAcompete 7-mer binding Z-score |
| --- | --- |
| UGUGGGC | 1.83 |
| AACACGU | -0.3 |
| GUGGGCC | 1.58 |
| CUCCGAC | -0.664 |
| UCAGUCA | -0.493 |
| GAACGGG | 4.29 |
| AGGGAUU | 2.37 |
| GGCUUCA | -0.428 |
| AAAUGGG | 4.04 |
| UGCUCCC | -0.821 |
| ACAUAUC | -0.526 |
| AAAUGUA | 0.0859 |
| GAAGGCU | 0.581 |
| CGACGGG | 2.14 |
| GAUUGGG | 3.64 |
| AAUGGGA | 4.69 |
| GGGAGGC | 3.2 |
| UUGAGGA | 1.04 |
| AGCUCAG | -0.486 |
| CUAAGGG | 1.35 |
| GGUGGCA | 2.34 |
| AAGUGUC | -0.322 |

| Sequence | RNAcompete 7-mer binding Z-score |
| --- | --- |
| ACACCCU | -0.941 |
| CGGGAAC | 1.5 |
| AAGGGUC | 2.01 |
| AUAGGGC | 2.14 |
| CGGGAGG | 2.96 |
| GGAGAGG | 3.28 |
| AGGGGGA | 2.14 |
| GGUAUGA | 1.89 |
| GGGAGCG | 3.23 |
| ACGGGGG | 3.19 |
| UAAUACA | -0.391 |
| ACUGCUA | -0.653 |
| GGGGGAA | 2.61 |
| ACGAAUA | -0.238 |
| UUUCACU | -0.704 |
| AAGAAGU | 0.818 |
| GAAGGAA | 4.54 |
| GACAAGU | 0.148 |
| AGCGGGC | 1.57 |
| GGUUGGC | 2.03 |
| GGGCGGG | 3.52 |
| GGAAUGU | 1.58 |

| Sequence | RNAcompete 7-mer binding Z-score |
| --- | --- |
| UCCUGAC | -0.788 |
| GUAUGAA | 0.355 |
| AUAGAGA | 0.501 |
| CGGUAAG | 1.52 |
| AGGUAAA | 2.1 |
| UGGGAAA | 2.49 |
| AGGGGGG | 2.05 |
| AAAGGUC | 1.46 |
| AAGCGGU | 1.03 |
| CAUGGCC | -0.344 |
| CCGGACC | -0.712 |
| GCUCGAC | -0.53 |
| AGCGGGU | 3.01 |
| GGGUAGC | 2.69 |
| AGGGGUG | 3.14 |
| CAUCCCU | -0.69 |
| CGGAAUA | 0.65 |
| GGGAAGA | 3.65 |
| GAUGGUA | 2.46 |
| GAGUAGU | 0.68 |
| GUUAGUG | 0.953 |
| UAAGGAU | 1.55 |

| Sequence | RNAcompete 7-mer binding Z-score |
| --- | --- |
| GUGGGGA | 4.25 |
| ACUAUAU | -0.544 |
| GAGGGGG | 2.83 |
| GGCAUGC | 0.228 |
| CAAAGGG | 2.78 |
| UCUCGGA | -0.329 |
| CGCCUCA | -0.748 |
| GCGGGUU | 2.54 |
| AACGGGG | 3.65 |
| CUGGGGG | 1.81 |
| CGGGAAU | 1.31 |
| CAGUACA | -0.0816 |
| GGAGCGG | 4.19 |
| UUUGUCC | -0.85 |
| CCUACAG | -0.752 |
| AGAAGAG | 1.61 |
| UGGGGCC | 0.76 |
| CGAGGGC | 1.41 |
| CCUUUCC | -0.887 |
| UGAGAGG | 1.8 |
| UGGCGGU | 1.54 |
| AUUGGGU | 2.74 |

| Sequence | RNAcompete 7-mer binding Z-score |
| --- | --- |
| GUUGAGU | 0.57 |
| UCUAAUG | -0.577 |
| UGGAGGU | 3.02 |
| UGGUGAU | 0.727 |
| UUAGGGU | 3.02 |
| GGGUAGG | 4.42 |
| GGCGAGG | 3.22 |
| GUCGCGU | -0.0124 |
| GUCCACU | -0.653 |
| GGAUGGC | 2.46 |
| GGGUAGA | 3.84 |
| GCCGGGG | 1.4 |
| AUGGAGG | 4.33 |
| AUGGGCU | 1.51 |
| GGGGUCA | 3 |
| GGGUACA | 3.39 |
| GGGCGAC | 1.94 |
| UGUCAGA | -0.402 |
| GAACGGU | 1.56 |
| CCGGAGG | 0.876 |
| GGAUCGC | 0.538 |
| UGUGGCC | 0.0459 |
